The values that follow come from article PMC13423814.

Sequence of TCP1, P17987 (P17987 whole entry): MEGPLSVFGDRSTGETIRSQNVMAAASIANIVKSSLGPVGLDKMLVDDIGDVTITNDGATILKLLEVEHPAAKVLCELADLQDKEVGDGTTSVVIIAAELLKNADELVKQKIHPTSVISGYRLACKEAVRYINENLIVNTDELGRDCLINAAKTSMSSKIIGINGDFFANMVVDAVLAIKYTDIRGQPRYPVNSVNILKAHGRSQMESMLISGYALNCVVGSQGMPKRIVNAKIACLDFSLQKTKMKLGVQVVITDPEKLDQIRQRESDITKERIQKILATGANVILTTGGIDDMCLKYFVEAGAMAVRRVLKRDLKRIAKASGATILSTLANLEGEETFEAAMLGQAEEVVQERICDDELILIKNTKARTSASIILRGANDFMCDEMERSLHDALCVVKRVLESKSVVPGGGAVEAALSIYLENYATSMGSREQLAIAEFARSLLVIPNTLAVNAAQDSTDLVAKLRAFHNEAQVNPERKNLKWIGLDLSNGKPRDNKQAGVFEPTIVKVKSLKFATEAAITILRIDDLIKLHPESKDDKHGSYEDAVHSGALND
Sequence of HSPA8, P11142 (P11142 whole entry): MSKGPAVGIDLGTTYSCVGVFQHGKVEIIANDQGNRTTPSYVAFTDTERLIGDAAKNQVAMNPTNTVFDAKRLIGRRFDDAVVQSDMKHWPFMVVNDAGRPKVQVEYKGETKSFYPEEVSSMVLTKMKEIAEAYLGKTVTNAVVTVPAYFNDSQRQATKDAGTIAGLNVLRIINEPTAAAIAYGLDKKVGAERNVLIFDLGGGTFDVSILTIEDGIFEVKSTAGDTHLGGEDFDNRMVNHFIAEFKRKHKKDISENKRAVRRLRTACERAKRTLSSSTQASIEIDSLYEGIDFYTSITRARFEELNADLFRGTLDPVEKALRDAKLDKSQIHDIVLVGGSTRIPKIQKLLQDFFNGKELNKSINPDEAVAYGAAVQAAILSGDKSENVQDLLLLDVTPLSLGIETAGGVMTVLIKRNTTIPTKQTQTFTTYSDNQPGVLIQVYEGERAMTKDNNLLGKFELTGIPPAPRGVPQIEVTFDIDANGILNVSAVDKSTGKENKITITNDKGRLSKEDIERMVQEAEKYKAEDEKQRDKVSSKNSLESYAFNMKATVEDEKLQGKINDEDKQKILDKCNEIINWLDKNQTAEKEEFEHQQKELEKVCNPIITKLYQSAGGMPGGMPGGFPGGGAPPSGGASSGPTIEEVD
Sequence of YWHAE, P62258 (P62258 whole entry): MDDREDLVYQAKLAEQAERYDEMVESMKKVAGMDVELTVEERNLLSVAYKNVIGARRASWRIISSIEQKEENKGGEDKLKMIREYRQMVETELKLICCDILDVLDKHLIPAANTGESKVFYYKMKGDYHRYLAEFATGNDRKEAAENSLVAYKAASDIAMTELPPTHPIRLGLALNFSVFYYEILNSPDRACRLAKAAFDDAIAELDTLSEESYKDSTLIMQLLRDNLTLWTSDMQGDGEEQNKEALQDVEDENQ
Sequence of PDCD5, O14737 (O14737 whole entry): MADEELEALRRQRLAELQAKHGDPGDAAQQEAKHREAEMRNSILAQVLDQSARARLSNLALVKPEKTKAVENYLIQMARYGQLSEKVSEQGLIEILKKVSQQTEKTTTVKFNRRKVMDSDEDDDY
Sequence of FDXR, P22570 (P22570 whole entry): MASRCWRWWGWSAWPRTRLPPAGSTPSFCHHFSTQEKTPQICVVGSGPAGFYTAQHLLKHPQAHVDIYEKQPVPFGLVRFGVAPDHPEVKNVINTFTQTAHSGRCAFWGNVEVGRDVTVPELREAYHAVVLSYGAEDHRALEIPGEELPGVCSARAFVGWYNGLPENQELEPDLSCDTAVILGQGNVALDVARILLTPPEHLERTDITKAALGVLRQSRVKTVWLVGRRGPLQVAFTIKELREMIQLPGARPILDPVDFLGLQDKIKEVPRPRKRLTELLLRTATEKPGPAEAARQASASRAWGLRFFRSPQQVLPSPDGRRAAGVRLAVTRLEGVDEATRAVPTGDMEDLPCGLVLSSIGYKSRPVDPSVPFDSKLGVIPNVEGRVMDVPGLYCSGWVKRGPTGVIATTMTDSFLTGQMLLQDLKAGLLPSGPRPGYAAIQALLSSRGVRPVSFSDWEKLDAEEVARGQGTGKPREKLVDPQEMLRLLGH
Sequence of S100A10, P60903 (P60903 whole entry): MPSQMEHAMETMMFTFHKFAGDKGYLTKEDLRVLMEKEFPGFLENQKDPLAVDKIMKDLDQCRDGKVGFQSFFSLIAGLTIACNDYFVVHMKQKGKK
Sequence of GOT2, P00505 (P00505 whole entry): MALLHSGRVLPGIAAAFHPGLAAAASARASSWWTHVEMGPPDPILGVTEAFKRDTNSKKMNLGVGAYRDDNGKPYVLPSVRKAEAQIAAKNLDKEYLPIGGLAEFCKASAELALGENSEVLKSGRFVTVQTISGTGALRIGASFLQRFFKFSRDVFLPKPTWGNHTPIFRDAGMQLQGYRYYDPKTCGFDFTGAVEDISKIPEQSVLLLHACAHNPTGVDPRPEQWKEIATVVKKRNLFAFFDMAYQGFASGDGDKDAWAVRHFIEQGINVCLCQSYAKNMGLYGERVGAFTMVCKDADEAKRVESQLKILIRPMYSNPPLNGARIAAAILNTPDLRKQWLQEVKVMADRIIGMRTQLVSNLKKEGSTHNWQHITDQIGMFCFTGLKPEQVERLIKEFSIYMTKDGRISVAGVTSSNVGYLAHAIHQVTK
Sequence of CCT3, P49368 (P49368 whole entry): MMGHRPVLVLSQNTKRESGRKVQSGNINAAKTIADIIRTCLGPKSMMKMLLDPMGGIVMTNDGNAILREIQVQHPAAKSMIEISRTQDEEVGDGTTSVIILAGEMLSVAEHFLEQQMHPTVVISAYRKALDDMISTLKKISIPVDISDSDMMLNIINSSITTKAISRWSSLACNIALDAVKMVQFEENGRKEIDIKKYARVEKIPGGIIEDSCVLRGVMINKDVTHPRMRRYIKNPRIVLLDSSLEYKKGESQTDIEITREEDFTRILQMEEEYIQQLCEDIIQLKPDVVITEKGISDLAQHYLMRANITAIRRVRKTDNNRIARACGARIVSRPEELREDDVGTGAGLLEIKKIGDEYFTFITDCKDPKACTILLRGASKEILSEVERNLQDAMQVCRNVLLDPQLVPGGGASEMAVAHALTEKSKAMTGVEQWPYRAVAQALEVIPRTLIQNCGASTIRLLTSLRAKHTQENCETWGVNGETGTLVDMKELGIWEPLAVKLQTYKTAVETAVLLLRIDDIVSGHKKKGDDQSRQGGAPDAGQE

The target in the first assay is ACTR2 (UniProt P61160). To be noted: DSSO, in cells.
Consider ARPC3, O15145, for which the cross-linked residues entry was “K61 - K46”. Still for that read-out and setting: with ARPC1B, O15143 the entry was “K307 - K253”; with GMFB, P60983, “K110 - K368”.

The target of a further assay is AHNAK2 (UniProt Q8IVF2). To be noted: DSSO, in cells.
Take HSPA8, P11142: the cross-linked residues entry is on record as “K601 - K1932”. Same read-out and setting: for YWHAE, P62258 the value was “K69 - K312”; for S100A10, P60903, “K57 - K2639”.

Another assay deals with C1QBP (UniProt Q07021). The conditions noted are these: DSSO, in cells.
Sequence of C1QBP (Q07021 whole entry): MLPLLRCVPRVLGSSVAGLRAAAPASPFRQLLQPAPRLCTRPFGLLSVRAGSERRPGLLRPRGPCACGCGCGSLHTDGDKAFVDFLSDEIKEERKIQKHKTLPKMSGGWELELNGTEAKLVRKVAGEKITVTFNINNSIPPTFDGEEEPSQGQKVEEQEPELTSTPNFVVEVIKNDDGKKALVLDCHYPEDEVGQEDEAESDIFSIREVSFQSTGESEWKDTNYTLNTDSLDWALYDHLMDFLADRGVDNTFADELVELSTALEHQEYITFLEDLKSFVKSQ
Take FDXR, P22570: the cross-linked residues result was “K287 - K123”. The same measure, in the same setting: for MDH2, P40926 the value was “K239 - K123”. On the same count and under the same terms, for GOT2, P00505 the value was “K90 - K123”.

For the next assay, the target named is CCT4 (UniProt P50991). The conditions noted are these: DSSO, in cells.
Sequence of CCT4 (P50991 whole entry): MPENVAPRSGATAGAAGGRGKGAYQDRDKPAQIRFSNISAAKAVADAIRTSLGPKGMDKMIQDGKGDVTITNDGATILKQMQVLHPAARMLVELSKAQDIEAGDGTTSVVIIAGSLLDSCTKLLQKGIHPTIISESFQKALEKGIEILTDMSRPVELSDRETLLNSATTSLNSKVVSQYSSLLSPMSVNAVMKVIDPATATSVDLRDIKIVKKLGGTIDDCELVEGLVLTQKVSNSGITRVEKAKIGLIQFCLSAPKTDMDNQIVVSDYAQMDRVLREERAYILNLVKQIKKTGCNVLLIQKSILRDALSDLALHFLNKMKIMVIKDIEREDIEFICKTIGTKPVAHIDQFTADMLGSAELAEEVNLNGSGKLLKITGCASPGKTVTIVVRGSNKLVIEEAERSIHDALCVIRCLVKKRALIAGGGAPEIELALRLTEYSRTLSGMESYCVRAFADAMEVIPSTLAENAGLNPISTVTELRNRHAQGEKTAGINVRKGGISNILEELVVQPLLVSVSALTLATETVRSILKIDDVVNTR
Consider CCT3, P49368, for which the cross-linked residues entry is recorded as “K529 - K65”. Still for that read-out and setting: with TCP1, P17987 the entry was “K126 - K55”; with PDCD5, O14737, “K110 - K395”.
